This is part of a sample that, as a whole, favours compounds with a hit. Of some 79,000 tested, about 15% had one in any assay. Activity calls are given as the source filed them. Rule as the data show it: active = growth inhibition above about 70%; inactive = the rest.
What was measured:
[1] = NCI Yeast Anticancer Drug Screen. Data for the mec2-1 strain (AID 157); settings: S. cerevisiae mec2-1 strain, stronger effect = higher value
Outline: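 Compounds were applied to mec2-1 yeast cells. Their growth was then compared with that of vehicle-treated cultures to give growth inhibition.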

[2] = NCI Yeast Anticancer Drug Screen. Data for the rad14 strain (AID 159);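 also: 0% = growth of vehicle-treated control cultures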; settings: S. cerevisiae rad14 strain growth inhibition, stronger effect = higher value
Outline: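 Inhibition of growth is reported for a repair-deficient yeast mutant following compound treatment, calculated relative to cultures that received vehicle.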

[3] = NCI Yeast Anticancer Drug Screen. Data for the sgs1 mgt1 strain (AID 161);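 also: 0% = growth of cultures given vehicle only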; settings: S. cerevisiae sgs1 mgt1 strain, stronger effect = higher value
Outline: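 Yeast cells carrying a defined DNA-repair defect were exposed to test compounds. Growth inhibition was measured relative to vehicle-treated controls.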

[4] = NCI Yeast Anticancer Drug Screen. Data for the CLN2oe strain (AID 163);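 also: 0% = growth of vehicle-only control cultures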; settings: S. cerevisiae CLN2oe strain, stronger effect = higher value
Outline: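 Cells of an engineered yeast line with disturbed cell-cycle regulation are treated with compound. Inhibition of growth is then calculated relative to the vehicle-treated reference.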

[5] = NCI Yeast Anticancer Drug Screen. Data for the cln2 rad14 strain (AID 165);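 also: 0% = growth equal to vehicle treated cultures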; settings: S. cerevisiae cln2 rad14 strain, stronger effect = higher value
Outline: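 Strain: cln2 rad14 yeast, altered in cell cycle control and DNA damage repair. Read-out: growth inhibition vs vehicle.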

[6] = NCI Yeast Anticancer Drug Screen. Data for the bub3 strain (AID 167); settings: S. cerevisiae bub3 mutant strain, stronger effect = higher value
Outline: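 Mutant yeast screening strain plus compound; vehicle-treated cultures serve as the 0% inhibition reference.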

[7] = NCI Yeast Anticancer Drug Screen. Data for the wt2 strain (AID 169); settings: S. cerevisiae wt2 strain growth inhibition, stronger effect = higher value
Outline: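 Growth of compound-treated yeast is measured and expressed as inhibition relative to vehicle-only controls.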

[8] = NCI Yeast Anticancer Drug Screen. Data for the mlh1 strain (AID 171);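 also: 0% = growth of vehicle-treated control cultures of the same strain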; settings: S. cerevisiae mlh1 strain growth inhibition, stronger effect = higher value
Outline: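 Test agents were incubated with yeast bearing a defined DNA damage repair or cell cycle control alteration; values are growth inhibition normalised to vehicle-treated cultures.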

[9] = NCI Yeast Anticancer Drug Screen. Data for the sgs1 strain (AID 173);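 also: 0% = growth of vehicle-only control cultures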; settings: S. cerevisiae sgs1 mutant, stronger effect = higher value
Outline: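 Strain with an altered DNA repair or cell cycle pathway exposed to compound. Growth then measured. Value = inhibition versus vehicle control.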

[10] = NCI Yeast Anticancer Drug Screen. Data for the mlh1 rad18 strain (AID 175); settings: S. cerevisiae mlh1 rad18 strain growth inhibition, stronger effect = higher value
Outline: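 A repair-deficient yeast strain is exposed to test compound, and growth is scored relative to vehicle-treated controls.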

[11] = NCI Yeast Anticancer Drug Screen. Data for the rad18 strain (AID 177); settings: S. cerevisiae rad18 mutant growth inhibition, stronger effect = higher value
Outline: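 DNA-repair-defective yeast; compound treatment; growth inhibition scored against vehicle.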

[12] = NCI Yeast Anticancer Drug Screen. Data for the wt1 strain (AID 149);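 also: 0% = growth of vehicle-treated wt1 cultures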; settings: S. cerevisiae wt1 strain (SPY 50644) growth inhibition, stronger effect = higher value
Outline: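 Each compound is tested on wt1 yeast and the loss of growth versus vehicle gives the inhibition value.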

[13] = NCI Yeast Anticancer Drug Screen. Data for the rad50EPP+ strain (AID 151);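 also: 0% = growth of vehicle-treated control cultures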; settings: S. cerevisiae rad50 mutant strain, stronger effect = higher value
Outline: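 Measured: growth inhibition of rad50EPP+ yeast. Reference: vehicle-treated controls. Screen uses strains with defined genetic alterations in DNA damage repair or cell cycle control.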

[14] = NCI Yeast Anticancer Drug Screen. Data for the mgt1 strain (AID 153); settings: S. cerevisiae mgt1 mutant growth inhibition, stronger effect = higher value
Outline: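 Compounds were applied to mgt1 mutant yeast, and growth was then compared against vehicle-treated control cultures to give percent inhibition.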

[15] = NCI Yeast Anticancer Drug Screen. Data for the rad50 strain (AID 155);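 also: 0% = growth of vehicle-only cultures of the same strain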; settings: S. cerevisiae rad50 strain growth inhibition, stronger effect = higher value
Outline: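 Vehicle-treated cultures provide the reference for the growth inhibition reported for compound-exposed, repair-deficient yeast.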

[16] = at 5.0 µM (retest, dose inferred, filed as 0.5)
[17] = at 50.0 µM (retest, dose inferred, filed as 5.0)

Measured: growth inhibition

c1ccc(N/N=C2\CC(c3ccccc3)Oc3ccccc32)cc1 (stereo unspecified)
active: [2]; at 100.0 µM 72% | [3]; at 50.0 µM 74% | [10]; at 50.0 µM 72.5%
inactive: [1]; at 100.0 µM 13% | [2]; at 1.2 µM 0% | [2]; at 3.7 µM 4% | [2]; at 11.0 µM 10% | [2]; at 33.0 µM 52% | [3]; [16] -5% | [3]; [17] 26% | [4]; at 1.2 µM 0% | [4]; at 3.7 µM 1% | [4]; at 11.0 µM 1% | [4]; at 33.0 µM 12% | [4]; at 100.0 µM 17% | [5]; [16] -5% | [5]; [17] 4% | [5]; at 50.0 µM 30.6% | [6]; at 1.2 µM 1% | [6]; at 3.7 µM 4% | [6]; [16] -24% | [6]; at 11.0 µM 15% | [6]; at 33.0 µM 39% | [6]; [17] 27% | [6]; at 50.0 µM 53% | [6]; at 100.0 µM 39% | [7]; at 1.2 µM 0% | [7]; at 3.7 µM -4% | [7]; at 11.0 µM 5% | [7]; at 33.0 µM 21% | [7]; at 100.0 µM 29% | [8]; at 1.2 µM 1% | [8]; at 3.7 µM 0% | [8]; at 11.0 µM 4% | [8]; at 33.0 µM 6% | [8]; at 100.0 µM 3% | [9]; at 1.2 µM -1% | [9]; at 3.7 µM 0% | [9]; at 11.0 µM 5% | [9]; at 33.0 µM 18% | [9]; at 100.0 µM 24% | [10]; [16] -26% | [10]; [17] 50% | [11]; at 1.2 µM 6% | [11]; at 3.7 µM 14% | [11]; at 11.0 µM 20% | [11]; at 33.0 µM 33% | [11]; at 100.0 µM 49%

Cc1nc2ccccc2c(=O)n1NC(=O)c1ccc(CS)cc1
active: [12]; at 100.0 µM 96% | [13]; at 100.0 µM 85% | [14]; at 100.0 µM 86% | [15]; at 100.0 µM 97% | [1]; at 50.0 µM 76.2% | [1]; at 100.0 µM 97% | [2]; at 100.0 µM 95% | [4]; at 100.0 µM 95% | [6]; at 100.0 µM 96% | [7]; at 100.0 µM 92% | [8]; at 100.0 µM 95% | [10]; [17] 71% | [11]; at 100.0 µM 96%
inactive: [12]; at 1.2 µM 8% | [12]; at 3.7 µM 1% | [12]; at 11.0 µM 4% | [12]; at 33.0 µM 17% | [13]; at 1.2 µM -9% | [13]; at 3.7 µM 4% | [13]; at 11.0 µM -3% | [13]; at 33.0 µM 23% | [14]; at 1.2 µM -11% | [14]; at 3.7 µM -12% | [14]; at 11.0 µM -17% | [14]; at 33.0 µM 6% | [15]; at 1.2 µM 7% | [15]; at 3.7 µM 3% | [15]; [16] -24% | [15]; at 11.0 µM 4% | [15]; at 33.0 µM 23% | [15]; [17] 9% | [15]; at 50.0 µM 66.2% | [1]; at 1.2 µM -16% | [1]; at 3.7 µM -4% | [1]; [16] -27% | [1]; at 11.0 µM -13% | [1]; at 33.0 µM 23% | [1]; [17] 1% | [2]; at 1.2 µM -21% | [2]; at 3.7 µM -23% | [2]; at 11.0 µM -25% | [2]; at 33.0 µM 26% | [3]; [16] -14% | [3]; [17] 3% | [3]; at 50.0 µM 65.5% | [4]; at 1.2 µM 2% | [4]; at 3.7 µM -17% | [4]; at 11.0 µM -6% | [4]; at 33.0 µM 22% | [5]; [16] -29% | [5]; [17] 6% | [5]; at 50.0 µM 31.9% | [6]; at 1.2 µM 16% | [6]; at 3.7 µM -6% | [6]; [16] -13% | [6]; at 11.0 µM 16% | [6]; at 33.0 µM 45% | [6]; [17] 41% | [6]; at 50.0 µM -8.65% | [7]; at 1.2 µM 4% | [7]; at 3.7 µM 7% | [7]; at 11.0 µM 9% | [7]; at 33.0 µM 16% | [8]; at 1.2 µM 0% | [8]; at 3.7 µM 12% | [8]; at 11.0 µM 16% | [8]; at 33.0 µM 36% | [10]; [16] -51% | [10]; at 50.0 µM 65% | [11]; at 1.2 µM 9% | [11]; at 3.7 µM 12% | [11]; at 11.0 µM 2% | [11]; at 33.0 µM 40%

CC(C)(C)[Si](C)(C)OCC1OC(n2cnc3c(N)ncnc32)C2OC(=S)OC12 (stereo unspecified)
inactive: [12]; at 1.2 µM 1% | [12]; at 3.7 µM -1% | [12]; at 11.0 µM 0% | [12]; at 33.0 µM 2% | [12]; at 100.0 µM 17% | [13]; at 1.2 µM -5% | [13]; at 3.7 µM -6% | [13]; at 11.0 µM -3% | [13]; at 33.0 µM 3% | [13]; at 100.0 µM 8% | [14]; at 1.2 µM -1% | [14]; at 3.7 µM 0% | [14]; at 11.0 µM 0% | [14]; at 33.0 µM -29% | [14]; at 100.0 µM 14% | [15]; at 1.2 µM -1% | [15]; at 3.7 µM 5% | [15]; [16] 5% | [15]; at 11.0 µM -19% | [15]; at 33.0 µM 17% | [15]; [17] 45% | [15]; at 50.0 µM 4.45% | [1]; at 1.2 µM 0% | [1]; at 3.7 µM 2% | [1]; [16] 5% | [1]; at 11.0 µM 2% | [1]; at 33.0 µM 7% | [1]; [17] 56% | [1]; at 50.0 µM 40% | [1]; at 100.0 µM 28% | [2]; at 1.2 µM 0% | [2]; at 3.7 µM 2% | [2]; at 11.0 µM 3% | [2]; at 33.0 µM 11% | [3]; [16] 5% | [3]; [17] 29% | [3]; at 50.0 µM 11.6% | [4]; at 1.2 µM -2% | [4]; at 3.7 µM -3% | [4]; at 11.0 µM -1% | [4]; at 33.0 µM -2% | [4]; at 100.0 µM 9% | [5]; [16] 3% | [5]; at 50.0 µM -15.6% | [6]; at 1.2 µM 0% | [6]; at 3.7 µM 2% | [6]; [16] -42% | [6]; at 11.0 µM 3% | [6]; at 33.0 µM 3% | [6]; [17] 3% | [6]; at 50.0 µM 48.4% | [6]; at 100.0 µM 10% | [7]; at 1.2 µM -1% | [7]; at 3.7 µM 9% | [7]; at 11.0 µM 1% | [7]; at 33.0 µM 2% | [7]; at 100.0 µM 36% | [8]; at 1.2 µM -1% | [8]; at 3.7 µM -2% | [8]; at 11.0 µM -3% | [8]; at 33.0 µM 0% | [8]; at 100.0 µM 37% | [9]; at 1.2 µM -1% | [9]; at 3.7 µM 2% | [9]; at 11.0 µM 4% | [9]; at 33.0 µM 14% | [11]; at 1.2 µM -1% | [11]; at 3.7 µM 1% | [11]; at 11.0 µM 6% | [11]; at 33.0 µM 22%
active: [15]; at 100.0 µM 98% | [2]; at 100.0 µM 96% | [5]; [17] 98% | [9]; at 100.0 µM 80% | [11]; at 100.0 µM 86%
